# Laboratory results as given in PubChem BioAssay AID1508600 (Functional Genomics Laboratory (NCATS/FGL), 2020).
# Among all 53,000 sequences or so, about 3,700 (7%) were called active.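 The calls were made as follows: active = gene knockdowns whose robust z-score for IL-1 alpha signal is at least 2 or at most -2, so actives lie on both sides; inactive = the rest.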 Only a selection was taken, and actives are over-represented in it overall.
# Assay: Components of the Cytosolic LPS Sensing Pathway: Gene Identification via Genome-wide siRNA Screen;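 also: robust z of the log signal after scaling to non-targeting control siRNA wells of the plate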
# Conditions: RAW264.7 macrophages, IL-1a HTRF, actives lie on both sides, screened at 100 nM (by protocol), cells primed 5 h with Pam3CSK4 first
# In short: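 Three distinct siRNAs per gene were tested singly at 100 nM in RAW264.7 macrophages. Following Pam3CSK4 priming and 24 hour LipidA transfection, IL-1a secretion was read by HTRF.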
row,Sequence,z-score
1,GGCUUUUGUCAAACAGCAUTT against Ins1,-2.9 (active)
2,GGGUUUGGACUGAUAUACUTT against Vrk2,-0.465 (inactive)
3,GGGCUUUCUUGGUUUUAUCTT against Depp1,-0.377 (inactive)
4,GGAGUGCGGACGAUAAUACTT against Ppp1r3f,-1.97 (inactive)
5,GGUCGAAAGAAUAAUUUGUTT against Cct6a,-0.628 (inactive)
6,GCGUGAGAUACCAUAUUAUTT against Bank1,-1.47 (inactive)
7,CCUUGUACACGGAUUGAAUTT against Itga6,-0.192 (inactive)
8,CGUGCAUCCCUAUAUCCUATT against Panx2,0.343 (inactive)
9,CCUUUCAUACCUUAGGUUATT against Slc25a44,-0.42 (inactive)
10,GGAGCAGGUAAACAUGUCUTT against Fpr-rs7,-0.218 (inactive)
11,CCGUGCACAACAUUGCCUATT against Qtrt1,-0.552 (inactive)
12,GCCUGGAGACUACAUAUCCTT against Cdc20,-2.09 (active)
13,CCAUUGGAGGAUAAGUUUUTT against Mtm1,-0.0988 (inactive)
14,GCAAGACCCAAGAGUUACATT against Soat2,-2.07 (active)
15,CCUGACAGACCGACAAGUGTT against Hoxc11,-2 (active)
16,GGGCAAUCUGAGCAAUUGUTT against Wnt7b,-0.213 (inactive)
17,CGCAGUAGCGAAGAAUUACTT against Sel1l3,2.46 (active)
18,GGCGACAUGAAAGAAGGCATT against Klk6,2.61 (active)
19,GGAUCUUGAAGACCAAAAATT against Kazn,-2.14 (active)
20,GGUGUAUACUGUGAAAUCATT against Notch1,-0.319 (inactive)
21,GCACUCAAGGUUUUACUGUTT against Satb1,-0.356 (inactive)
22,GGAGGAUCUAUACCACGGUTT against Npffr2,0.565 (inactive)

row,Sequence,z-score
1,GCUUUCUCUUAUGGAUCUATT against Olfr700,0.966 (inactive)
2,CGUGGUCGUGAGAUGUUUGTT against Chid1,1.35 (inactive)
3,GGAACUGCUAAUCAACCAUTT against Zmynd10,-2.14 (active)
4,GGACUCACAGAAAUUUCCATT against Slc36a1,-1.53 (inactive)
5,GCCGGAAGAAACUCAUGCUTT against Mad2l1bp,-0.152 (inactive)
6,GGUGUCACGACAAACAUUCTT against Fam83h,-1.6 (inactive)
7,CCAUGUGACAAAGCCUACCTT against Fam131b,0.845 (inactive)
8,GGGAAGGACUGUAAGAAAATT against Dipk1a,-0.252 (inactive)
9,GCACCGAGUGGAAUAAUCATT against Lrp12,3.44 (active)
10,GCUAGAUAUCCGGAACCAATT against Ndufv3,-0.752 (inactive)
11,GGAUGAAGAGAAAGUUCUATT against Mak,2.49 (active)
12,GGUUUUUCAGUGACACAUGTT against Vmn1r192,2.26 (active)
13,GGAGCUGGUGGAUCUGAAGTT against Ubfd1,1.26 (inactive)
14,GCACCAUGUAUACAAAAGATT against Pcdhb3,0.0679 (inactive)
15,GGAACAUAUACUGGACAGATT against Zfp825,0.436 (inactive)
16,GAGACUAAUAUAGUGAAUGTT against Foxj1,-0.314 (inactive)
17,GGGUCCUAAAAAUUCAAUUTT against Decr2,-0.106 (inactive)
18,GCGGAACUGACUUUCCUGATT against Rhot2,0.443 (inactive)
19,GGUGAUGGAAGUUAGUGUGTT against Bet1,-1.34 (inactive)
20,GGGAAGUUGUCUGACUAUUTT against Cyc1,0.225 (inactive)
21,GGGAAAAUUCCAGAAUCGCTT against Musk,0.315 (inactive)
22,CGUGAGGUUAUGAUGUAUUTT against Gm5444,-1.3 (inactive)

row,Sequence,z-score
1,GGAUACAGUUAAGAGAUAUTT against Xpr1,-1.34 (inactive)
2,GGACACAAGCCUAUUCCAATT against Rffl,1.59 (inactive)
3,GCCUCCAUUAUUUGUUCUGTT against Olfr1058,-0.177 (inactive)
4,GGCUUCUGUUUUUAUUUGUTT against Zbtb7c,1.07 (inactive)
5,GGAGGUAUUUACCAAAGAUTT against Acer2,0.453 (inactive)
6,CCACGAGGAGCUCAUUUUCTT against Dhfr,0.385 (inactive)
7,GGAUAACUAUAUUCCAGUGTT against Rhobtb3,0.885 (inactive)
8,GCCACGACCAUUCAGACUCTT against Lrrc42,1.27 (inactive)
9,GGACGACAACGACAUCAUGTT against Sfrp2,0.475 (inactive)
10,GGAUAAGAUAAUGUCUGUGTT against Olfr716,-1.73 (inactive)
11,GGAUGGAGCUACUGAAAUUTT against Dera,0.39 (inactive)
12,GGUCUAGCUCAAAAUCCCATT against Srek1,-1.3 (inactive)
13,GGCAGCAGUUAAUUUACUUTT against Mmp21,-1.71 (inactive)
14,GCAGAGAGGAUAACUGACCTT against Slc25a44,-0.723 (inactive)
15,CCUUCUCAUAGUGAAAGUATT against Zkscan5,1.05 (inactive)
16,CCUCUGGAUCUACGAGCUGTT against Odf4,-0.00669 (inactive)
17,GGCAGUGGGAUUACAAUGATT against Med12,2.02 (active)
18,GGAAGUUUUUGAGAAUGGGTT against Ppp3cc,-0.38 (inactive)
19,GCACUUAUGGUUUAGAUGUTT against Prdm8,-0.127 (inactive)
20,GGUCUCAGACAAAGAUGAATT against Trmt10c,-0.239 (inactive)
21,GGGUCAUGAAACCUACCUUTT against Hikeshi,0.182 (inactive)
22,CCUCUUGGUUAAAUAAUGUTT against Rnf103,-1.9 (inactive)

row,Sequence,z-score
1,GGAACGAACUCAUUAAAACTT against Abhd3,-0.736 (inactive)
2,CCGAACAGAGGAAGAAGGCTT against Olfr816,0.281 (inactive)
3,GCACUCGAAUUUCUUUACUTT against Slc23a2,2.22 (active)
4,GGGACAUAUCUGAAGCAAGTT against Rps26,0.896 (inactive)
5,GGACCUAAACAACGUGUUGTT against Klf2,2.74 (active)
6,CCUUAAUCCAAACAAGUCUTT against Ncl,1.08 (inactive)
7,GGUUUACCCAUCUUGGCCATT against Vwf,-0.501 (inactive)
8,CCCAGGAACUAUGAGUUGUTT against Rnf31,-1.87 (inactive)
9,GGCAGCAUUACACUGAAUCTT against Slc36a4,0.436 (inactive)
10,GCCAUGUUCCCAUUUAACUTT against A730018C14Rik,1.34 (inactive)
11,CCUUCUUUAUAGGUAUGACTT against Klhl36,0.91 (inactive)
12,GGAAAUUGGAGAUUUUUCCTT against Ccdc54,-1.02 (inactive)
13,GCUUCUCAGAAGAUGUACUTT against Rgs16,-1.06 (inactive)
14,GCGAAUUACUAUGUACCUATT against Sqor,1.75 (inactive)
15,GGAAAGCACAUCCUCUUUGTT against Gpx6,1.02 (inactive)
16,CCCACUGAUGCUAUUUCUATT against Rad1,-2.57 (active)
17,GGUGCUUUCUGGAUGAAGATT against Akirin1,-0.282 (inactive)
18,CCUUGUAGCUCUUUAUAAATT against Strn,2.24 (active)
19,GGUUCAGAUGGGAAAAAGGTT against Khdrbs2,-2.41 (active)
20,GGGACAGCUUUUGUGACUCTT against Raver1,-2.16 (active)
21,GGACUUCAUCAACAACAUCTT against Nsmce1,0.459 (inactive)
22,GCAUACCUAGACUGAAAACTT against Rilpl2,-0.477 (inactive)

row,Sequence,z-score
1,GGAGCUUGUGAACACCUUCTT against Nudc,0.718 (inactive)
2,GCAAAGUGGAUAUAGUGUCTT against Gprin1,-0.217 (inactive)
3,GGAGGACUGGGAAGAUCAUTT against Aqp5,0.152 (inactive)
4,CCAACAACGGCAUUCACUATT against Ebf3,-0.676 (inactive)
5,GGAUGAAAAUCUCUGUCCUTT against Trpa1,0.604 (inactive)
6,GGAGAAACUAUGAUCUUUATT against Mmp13,0.117 (inactive)
7,GGUUGUUGUGACCUUCCUGTT against Bod1,-2.65 (active)
8,CGAAAGCACACACGUAGAATT against Erdr1,0.391 (inactive)
9,GGAGAAAUGAAGAUUGUGGTT against Tmem218,-2.31 (active)
10,CGUGCUUAGCAAUCUGAAUTT against Bcl6b,2.44 (active)
11,GUUGGCAUAUUUUAUGGCATT against Olfr1033,1.28 (inactive)
12,GGCGAUCCACAGGAACUCUTT against Tiam1,-1.23 (inactive)
13,GCUGGCUAGAAUCUUACCCTT against Aph1c,0.554 (inactive)
14,GGAUUUGUAGUUCAUCUCATT against Olfr77,0.0834 (inactive)
15,GCCCAUUUUAGUAAACGAATT against Dspp,1.87 (inactive)
16,CCCAUAUCCUAGCUCUCUUTT against Olfr1230,-1.49 (inactive)
17,GGUGCUUGGGAAUUUUGAUTT against Gpsm2,2.31 (active)
18,GGGAUUUCGAGAGACUAGCTT against Dock9,-0.487 (inactive)
19,GGUCUUAAGGAGAAAUGAATT against Cbln2,-0.48 (inactive)
20,GGAAGACGGCAACUAUCCATT against Cyp2c50,1.23 (inactive)
